Source: PubChem BioAssay
GPR151 activ – activates the human receptor GPR151 | Q8TDV0 | PathHunter beta-arrestin GPR151 cells, luminescence | activation, % at 11.2 µM | actives 1% (n = 650,000) | AID 1508602; in the data active = activation above about 4.9%;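 note: 0% = median of compound wells and 100% = cells with positive control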
FBW7 activator – human FBW7 E3 ligase activation, primary screen; AID 1259310; actives 0.13% (n = 650,000); Q969H0; normalized activity (activation), % at 26.1 µM; AlphaScreen FBW7–phospho-cyclin E peptide binding, activator screen; in the data active = normalized activity above about 1.9%;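 note: purified mutant Fbw7 with reduced substrate affinity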
Target sequence (Q969H0 whole entry, looked up): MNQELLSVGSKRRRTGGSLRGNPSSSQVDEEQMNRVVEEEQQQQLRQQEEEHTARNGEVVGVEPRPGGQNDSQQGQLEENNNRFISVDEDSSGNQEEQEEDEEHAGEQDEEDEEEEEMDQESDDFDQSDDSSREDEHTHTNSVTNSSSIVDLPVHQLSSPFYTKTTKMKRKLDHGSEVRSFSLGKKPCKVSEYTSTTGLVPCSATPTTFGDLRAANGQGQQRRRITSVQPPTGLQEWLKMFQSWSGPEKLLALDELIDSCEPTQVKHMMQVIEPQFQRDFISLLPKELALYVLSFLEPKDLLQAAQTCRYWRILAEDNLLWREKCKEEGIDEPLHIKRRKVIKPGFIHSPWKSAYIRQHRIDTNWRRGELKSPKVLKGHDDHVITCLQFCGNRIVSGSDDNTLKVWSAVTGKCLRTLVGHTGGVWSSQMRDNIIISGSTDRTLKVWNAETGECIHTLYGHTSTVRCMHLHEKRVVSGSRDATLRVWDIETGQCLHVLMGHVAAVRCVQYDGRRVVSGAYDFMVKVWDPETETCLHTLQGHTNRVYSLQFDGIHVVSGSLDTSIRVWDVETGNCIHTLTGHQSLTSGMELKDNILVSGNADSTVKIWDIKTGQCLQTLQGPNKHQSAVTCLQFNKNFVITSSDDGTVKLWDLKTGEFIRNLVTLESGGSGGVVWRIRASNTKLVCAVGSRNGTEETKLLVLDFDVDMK
TEAD-YAP inh – TEAD-YAP interaction inhibition; HEK-TIYL cells, TEAD-Gal4/YAP UAS-luciferase luminescence; inhibition, % at 9.12 µM; actives 1.4% (n = 640,000); AID 1259422; in the data active = inhibition above about 32%;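 note: 0% = median of test compound wells and 100% = reference inhibitor wells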
MITF inh – blocks human microphthalmia-associated transcription factor; O75030; AlphaScreen MITF homodimerization, bead proximity signal; actives 0.91% (n = 650,000); inhibition, % at 2.6 µM; in the data active = inhibition above about 50%;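 note: 0% = vehicle wells with protein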
* = called active by the depositor. An excerpt weighted towards active compounds, which were near 3.4% of everything screened.

What do the screens show for `CC(NC(=O)C12CC3CC(CC(C3)C1)C2)c1nc(-c2cccnc2)n[nH]1` (stereo not drawn)?
GPR151 activ: 0; FBW7 activator: 1; TEAD-YAP inh: -2; MITF inh: 18

How did CCOc1ccc(N2CSC3=C(C#N)C(c4ccco4)CC(=O)N3C2)cc1 (stereo not drawn) do in these assays?
GPR151 activ: 1; FBW7 activator: 0; TEAD-YAP inh: -11; MITF inh: 69*

Results for COc1ccc(S(=O)(=O)Cc2ccccc2)cc1N ?
GPR151 activ: 1; FBW7 activator: 0; TEAD-YAP inh: -10; MITF inh: 2

What do the screens show for `CNC(=O)c1ccccc1Nc1cc(Nc2ccc(C(=O)N3CC[C@H](O)C3)cc2OC)ncc1C(F)(F)F`?
GPR151 activ: 1; FBW7 activator: 0; TEAD-YAP inh: 33*; MITF inh: 15

Results for CCS(=O)(=O)c1ncc(Cl)c(C(=O)Nc2ccccc2Br)n1 ?
GPR151 activ: 0; FBW7 activator: 0; TEAD-YAP inh: 36*; MITF inh: -2

Results for Cc1ccc(/C=N/NC(=O)CCc2c(C)n[nH]c2C)cc1 ?
GPR151 activ: 0; FBW7 activator: 0; TEAD-YAP inh: 33*; MITF inh: 4

Results for Cc1cc2c(cc1C)CN(c1cccc(C(=O)NN)c1)C2 ?
GPR151 activ: 2; FBW7 activator: 0; TEAD-YAP inh: 38*; MITF inh: -7

How did CCC(C)(C)c1ccc(OCCCC[n+]2cccc(C)c2)c(C(C)(C)CC)c1 do in these assays?
GPR151 activ: 2; FBW7 activator: 0; TEAD-YAP inh: 85*; MITF inh: -22

How did COc1ccc(Cl)cc1N1C(=O)C2CCCN2C1c1ccccc1 (stereo not drawn) do in these assays?
GPR151 activ: 1; FBW7 activator: 1; TEAD-YAP inh: 2; MITF inh: 6

What do the screens show for `O=C(Nc1cccc(O)c1)c1ccc(Br)cc1`?
GPR151 activ: 0; FBW7 activator: 1; TEAD-YAP inh: 36*; MITF inh: 0

How did O=C(c1ccc([N+](=O)[O-])cc1)N1CCCc2ccccc21 do in these assays?
GPR151 activ: -1; FBW7 activator: 0; TEAD-YAP inh: -10; MITF inh: 12

Results for CCOC(=O)c1c(NC(=O)c2ccc(S(=O)(=O)N3CCCCCC3)cc2)sc2c1CCN(CC)C2 ?
GPR151 activ: -1; FBW7 activator: 0; TEAD-YAP inh: -4; MITF inh: -3

What do the screens show for `Cc1ccc(CCC(=O)Nc2ncc(Cc3ccc(Cl)cc3)s2)o1`?
GPR151 activ: 4; FBW7 activator: 0; TEAD-YAP inh: 57*; MITF inh: 1

How did C/C(O)=C/c1nc2cccnc2nc1/C=C(/C)O do in these assays?
GPR151 activ: -1; FBW7 activator: 0; TEAD-YAP inh: 7; MITF inh: 73*

What do the screens show for `COc1ccc(CCNC(=O)c2sc3ncnc(N4CCN(c5ccccc5OC)CC4)c3c2C)cc1OC`?
GPR151 activ: -1; FBW7 activator: 0; TEAD-YAP inh: 14; MITF inh: 18

What do the screens show for `COc1cccc(-n2c(SCC(=O)Nc3ccc(C)cc3)nc3n[nH]c(C)c3c2=N)c1`?
GPR151 activ: 3; FBW7 activator: 0; TEAD-YAP inh: 6; MITF inh: 11

Results for CCOC(CNc1ncccc1C(F)(F)F)(OCC)c1ccccn1 ?
GPR151 activ: 3; FBW7 activator: 0; TEAD-YAP inh: -2; MITF inh: 3

How did CC(=O)N(C1=C(NCCO)C(=O)c2ccccc2C1=O)c1cccc(Br)c1 do in these assays?
GPR151 activ: -4; FBW7 activator: 0; TEAD-YAP inh: 86*; MITF inh: 0

Results for CC(C)n1cnc2c(NCc3nc4ccccc4[nH]3)nc(Nc3ccncc3)nc21 ?
GPR151 activ: 0; FBW7 activator: 0; TEAD-YAP inh: 90*; MITF inh: -1

What do the screens show for `COc1ccc2nc(N3CCCCC3)sc2c1`?
GPR151 activ: -4; FBW7 activator: 2; TEAD-YAP inh: 61*; MITF inh: 13

What do the screens show for `Cc1cccc(-c2nnc(SCC(=O)Nc3ccccc3F)o2)c1`?
GPR151 activ: 0; FBW7 activator: 0; TEAD-YAP inh: 64*; MITF inh: -1

What do the screens show for `CC(=O)Oc1ccc(C(=O)c2ccc(OC(C)=O)cc2)cc1`?
GPR151 activ: 1; FBW7 activator: 0; TEAD-YAP inh: 3; MITF inh: 16

How did COCCNc1ccnc2c(-c3cccc(N(C)C)c3)cnn12 do in these assays?
GPR151 activ: 0; FBW7 activator: 0; TEAD-YAP inh: -23; MITF inh: 10

How did CCOc1ccc(CNC(=O)Cc2cn(C)c3ccccc23)cc1 do in these assays?
GPR151 activ: 0; FBW7 activator: 0; TEAD-YAP inh: 5; MITF inh: 18

How did COc1ccc([N+](=O)[O-])cc1C1=N/C(=C/c2ccc([N+](=O)[O-])cc2)C(=O)O1 do in these assays?
GPR151 activ: 1; FBW7 activator: 0; TEAD-YAP inh: 1; MITF inh: 21

How did O=C(Cc1csc(N2CCOCC2)n1)NNC(=S)Nc1ccc(Cl)cc1Cl do in these assays?
GPR151 activ: -1; FBW7 activator: 0; TEAD-YAP inh: -3; MITF inh: 17

What do the screens show for `O=C(NCc1cccc(C(F)(F)F)c1)c1cncc(-c2ccc(C(=O)NC3CC3)cc2)c1`?
GPR151 activ: 1; FBW7 activator: 0; TEAD-YAP inh: -1; MITF inh: 8

Results for CCOC(=O)C(NC(=O)c1ccc(F)cc1)(Nc1sc2c(c1C#N)CCCC2)C(F)(F)F (stereo not drawn) ?
GPR151 activ: 1; FBW7 activator: 0; TEAD-YAP inh: 5; MITF inh: 13

Results for N#CCCN(C(=O)CCl)c1ccc(F)cc1 ?
GPR151 activ: 0; FBW7 activator: 0; TEAD-YAP inh: 82*; MITF inh: 3

What do the screens show for `COc1ccccc1-c1nc2sc3c(c2c(=O)o1)CCCC3`?
GPR151 activ: 3; FBW7 activator: 0; TEAD-YAP inh: 68*; MITF inh: -3

How did CCCCNc1cc(-c2ccccc2)ncn1 do in these assays?
GPR151 activ: 3; FBW7 activator: 0; TEAD-YAP inh: -24; MITF inh: -14

How did Oc1ccc(-c2ncccn2)cc1CN1CCN(c2ccccc2F)CC1 do in these assays?
GPR151 activ: 1; FBW7 activator: 0; TEAD-YAP inh: 1; MITF inh: 7

Results for COc1ccc(-c2cnn3ccc(NCCO)nc23)cc1OC ?
GPR151 activ: 0; FBW7 activator: 0; TEAD-YAP inh: 57*; MITF inh: -4
